About 5,800 (36%) of roughly 16,000 compounds were called active. About 23% were inconclusive and are not listed. Calls come from the whole dose curve; as a rule, active = well fitted curve in the direction sought with a large enough effect; inconclusive = small, poorly fitted or top-dose-only effect, or effect the other way; inactive = no such curve, though single readings can be large or run the other way. Some of the results follow.
% is set by controls: 0 for no effect and ±100 for the full control effect.

Chain of Cytochrome P450 2C19 (Homo sapiens) (P33261 whole entry, looked up): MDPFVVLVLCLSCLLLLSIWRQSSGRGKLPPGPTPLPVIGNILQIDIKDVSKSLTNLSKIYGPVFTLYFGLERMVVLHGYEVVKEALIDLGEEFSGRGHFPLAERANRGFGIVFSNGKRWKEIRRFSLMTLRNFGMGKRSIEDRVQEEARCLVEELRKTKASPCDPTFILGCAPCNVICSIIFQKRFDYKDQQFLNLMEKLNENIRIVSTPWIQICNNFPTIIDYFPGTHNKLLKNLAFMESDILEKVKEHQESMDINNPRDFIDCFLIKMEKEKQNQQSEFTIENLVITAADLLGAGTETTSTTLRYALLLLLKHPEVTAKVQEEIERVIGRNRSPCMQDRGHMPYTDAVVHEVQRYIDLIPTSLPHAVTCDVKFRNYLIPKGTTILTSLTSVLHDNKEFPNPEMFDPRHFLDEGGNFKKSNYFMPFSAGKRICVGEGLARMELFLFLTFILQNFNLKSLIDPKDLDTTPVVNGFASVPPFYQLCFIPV

The test has as its target Cytochrome P450 2C19 (Homo sapiens) (UniProt P33261). Briefly: Cytochrome panel assay with activity outcomes. Conditions: recombinant CYP, pro-luciferin dealkylation, luminescence, p450-cyp2c19; series mostly up to 57.1 µM; activity, negative = inhibition: at the top concentration.
As to `O=C(O)c1cccc(OCCO)c1`, the “activity, negative = inhibition” value is 13.7% [at 11.4 µM] (inactive). One may read the AC50 as the concentration giving half of the maximal activity seen. For `CNc1cc(CS(=O)c2ccccc2)nc(-c2ccccc2)n1` (stereo not given), the AC50 was 1.41 µM (active). Consider `O=C1OC(OC2CCCCC2)(c2ccccc2)c2ccccc21` (stereo not given), for which the AC50 is 7.94 µM (active). Turning to `Cn1c(=O)c2[nH]c(SCCN3CCOCC3)nc2n(C)c1=S`, the activity, negative = inhibition is -14.1% [at 11.4 µM] (inactive). On the same count and under the same terms, with `O=C(O)[C@@H]1[C@@H](C(=O)NCc2ccncc2)[C@@H]2C=C[C@@H]1O2` the figure was 9.32% [at 11.4 µM] (inactive). Same read-out and setting: with `Cc1cc(NC(=O)c2ccc(S(=O)(=O)N(C)C)cc2)n(-c2ccccn2)n1` the figure was 4.21% (inactive); with `CC1(C)C2([N+](=O)[O-])CN3CC1([N+](=O)[O-])CN(C2)C31CCCC1`, 3.32% (inactive). For `C[C@@H](C(=O)O)[C@H]1C[C@]1(C)[C@H](NC(=O)OCc1ccccc1)c1ccccc1`, the AC50 is 7.94 µM (active). For the compound `O=C(O)CCC(=O)Nc1ccc2ccccc2c1`, the “activity, negative = inhibition” value was -18.3% [at 11.4 µM] (inactive). `CCCc1cc(=O)[nH]c(SCc2cc(Cl)ccc2OC(F)F)n1`: the AC50 was 2.82 µM (active).

Turning to `CCCC(=O)Nc1ccc(C(=O)/C=C/c2ccc(SC)cc2)cc1`, the concentration at half-maximal activity (AC50) was 2.51 µM (active).

With `COc1cc(OC)c(C(=O)CCCCN2CCC3(CC2)NC(=O)NC3=O)cc1NS(=O)(=O)c1ccc(C(F)(F)F)cc1`, the “activity, negative = inhibition” value was 25.1% (inactive). For the compound `COc1cccc(/C=N/NC(=O)c2cc(-c3cccn3C)n[nH]2)c1`, the AC50 is 15.8 µM (active). The same measure, in the same setting: with `O=C1c2ccccc2C(=O)N1CC(=O)N1c2ccccc2CCc2ccccc21` the figure was 1.41 µM (active). Take `CCOc1ccc(C(=O)Nc2cnn(Cc3ccc(Cl)c(Cl)c3)c2)cc1`: the half-maximal activity concentration (AC50) was 3.55 µM (active). `O=C(/C=C/c1cccc(Cl)c1)Nc1ccncc1`: the concentration at half-maximal activity (AC50) was 0.0708 µM (active). Turning to `O=C(SCc1cccc2ccccc12)c1ccc(Cl)cc1`, the AC50 is 1.58 µM (active). Same read-out and setting: with `Cc1cc(=O)[nH]c(SCC(=O)Nc2nc3c(s2)CCCC3)n1` the figure was 7.94 µM (active). In the case of `Cc1noc(C)c1-c1ccc2ncnc(NCc3cccs3)c2c1`, the AC50 was 1.26 µM (active).

Consider `COc1ccc(NC(=O)CSc2nnc(Cc3cccn3C)n2CCc2ccccc2)c(OC)c1`, for which the AC50 was 3.16 µM (active).

`CCC(=O)c1ccc2c(c1)N(CCCN(C)C)c1ccccc1S2`: the “activity, negative = inhibition” value is -7.66% (inactive). Turning to `O=C(c1cc(O)c(O)c([N+](=O)[O-])c1)c1ccccc1F`, the “activity, negative = inhibition” value is -8.03% (inactive). For the compound `COc1ccc(CCN2C(=O)C(O)=C(C(=O)c3ccco3)C2c2cccs2)cc1OC` (stereo not given), the “activity, negative = inhibition” value was -19.4% (inactive). For `O=C(NCCc1ccccn1)c1cc(C(=O)C2CCCCC2)c[nH]1`, the “activity, negative = inhibition” value was -14.4% (inactive).

`COc1ccc(-n2c(=O)c(C)nc3cncnc32)cc1`: the “activity, negative = inhibition” value was -59.3% (inactive). The same measure, in the same setting: with `c1ccc(C2=NN[C@@H]3c4ccccc4-c4ccccc4N3C2)cc1` the figure was -22.1% [at 11.4 µM] (inactive). Turning to `O=C(N/N=C/c1ccc(Br)s1)c1ccccc1[N+](=O)[O-]`, the AC50 was 12.6 µM (active). With `O=C(O)CN(CCN(CC(=O)O)CC(=O)O)CC(=O)O.[Mn]`, the activity, negative = inhibition was -2.62% [at 11.4 µM] (inactive). For `CC(C)=CCC/C(C)=C/CO/N=C1/C[C@@H](O)[C@@H](O)[C@@H]2[C@@H]3C(=O)N(Cc4ccc5c(c4)OCO5)C(=O)[C@H]3CC[C@H]12`, the activity, negative = inhibition is -41.4% [at 11.4 µM] (inactive). As to `O=C(O)/C=C\C(=O)Nc1cccc2c1-c1ccccc1C2=O`, the activity, negative = inhibition is 28.6% [at 11.4 µM] (inactive). Regarding `CC1(C)Cc2c(sc3nc(-c4ccccc4)n(N)c(=O)c23)CO1`, the concentration at half-maximal activity (AC50) was 25.1 µM (active). For `C/C(=N\N1CCN(C2c3ccccc3-c3ccccc32)CC1)c1ccncc1`, the concentration at half-maximal activity (AC50) is 3.16 µM (active). `C#CCCCO/N=C1/C[C@@H](O)[C@@H](O)[C@@H]2[C@@H]3C(=O)N(C[C@@H]4CCCO4)C(=O)[C@H]3CC[C@H]12`: the “activity, negative = inhibition” value was -15.3% [at 11.4 µM] (inactive). Still for that read-out and setting: with `CN1CCN(c2ncnc3ccc(-c4ccccc4C#N)cc23)CC1` the figure was -12.2% (inactive); with `Cc1ccc(CNC(=O)CCc2c(C)nc3ncnn3c2C)cc1`, -21.9% (inactive). For `N=c1nc(N)nc(N)n1-c1ccc(S(N)(=O)=O)cc1`, the “activity, negative = inhibition” value was 36.5% [at 11.4 µM] (inactive). On to `COc1ccc2cc3cc(C(=O)NCc4ccc5c(c4)OCO5)oc3nc2c1`, for which the AC50 is 10 µM (active). For the compound `CCN(CC)CCNC(=O)c1ccc(Cl)c(S(=O)(=O)Nc2ccccc2OC)c1`, the “activity, negative = inhibition” value is -26.4% (inactive). Take `CCc1ccc2c(-c3cccc(Cl)c3)nc(=O)n(CC)c2n1`: the “activity, negative = inhibition” value was -44.4% (inactive). In the case of `NC(N)=NC(N)=Nc1c(F)c(F)c(F)c(F)c1F`, the activity, negative = inhibition is -5.72% [at 11.4 µM] (inactive). On the same count and under the same terms, with `CN(C)CCCN1CCC2(CCC(C(C)(C)C)CC2)CC1` the figure was 40.8% [at 11.4 µM] (inactive). Take `Cc1cccc(NC(=O)CCCN2C(=O)c3cccc4cccc(c34)C2=O)c1`: the concentration at half-maximal activity (AC50) was 14.1 µM (active). For the compound `O=[N+]([O-])c1ccccc1N/N=C/c1c[nH]c2ccccc12`, the AC50 was 10 µM (active).

`Cc1cc(N2CCOCC2)ncc1[N+](=O)[O-]`: the AC50 was 31.6 µM (active). Same read-out and setting: with `COc1ccc(CNc2cc(-c3ccccc3Cl)ncn2)c(OC)c1` the figure was 2 µM (active).

These data come from PubChem BioAssay AID1851 (National Center for Advancing Translational Sciences (NCATS), 2009).
